These results are taken from PubChem BioAssay.

Assay [1] is described as follows: E. coli DRC41 culture turbidity changes, primary screen, E. coli filamentation inducer project, strain DRC41, OD650, 48 h (AID 1152).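 Further: E. coli MC1000 strain DRC41 lacking acrAB efflux pump and sulA.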 The following applies: E. coli DRC41 (acrAB sulA), higher = more signal, called active from +8 up or from −8 down.
A short description of assay [2]: small-molecule binders of probe aLefty1, primary screen, biochemical, small-molecule microarray, 635/667 nm fluorescence (AID 1153).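 Further: score merges spot fluorescence with signal-to-noise ratio from the scanned slide images.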 The following applies: higher = more signal.
Assay [3] in a line: PSAC antagonists in infected red cells, primary screen, cell-based, P. falciparum Indochina, OD700, 1 h (AID 1154). The note with it: P. falciparum Indochina infected RBC osmotic lysis, higher = more signal, called active from +8 up or from −8 down.
Assay [4] is described as follows: PSAC antagonists in infected red cells, primary screen, cell-based, P. falciparum Indochina, OD700, 2 h (AID 1155).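 Further: lysis reports solute entry through the parasite surface anion channel PSAC; channel blockers reduce lysis of infected cells.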 The note with it: P. falciparum Indochina infected erythrocytes, osmotic lysis OD700; higher = more signal, called active from +8 up or from −8 down.
Assay [5] is described as follows: osmotic lysis modulators in infected erythrocytes, primary screen, PSAC antagonist project, cell-based, P. falciparum Indochina, OD700, 3 h (AID 1156). The note with it: higher = more signal, called active from +8 up or from −8 down.
Assay [6] in a line: PSAC antagonists in infected red cells, primary screen, cell-based, P. falciparum Indochina, OD700, 18 h (AID 1157). The note with it: P. falciparum Indochina infected erythrocytes, osmotic lysis OD700, 18 h; higher = more signal, called active from +8 up or from −8 down.
A short description of assay [7]: modulators of S6 phosphorylation in cells, primary screen, cell-based, A549, cytoblot, luminescence, serum-stimulated (AID 1158).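 Further: serum-stimulated A549 lung adenocarcinoma cells; signal is phosphorylated S6 detected by cytoblot immunostaining with HRP secondary.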 The following applies: A549 phospho-S6 cytoblot, 5 h, higher = more signal.
Assay [8] deals with NADPH oxidase 2 (Homo sapiens) (UniProt P04839). As to the kind of experiment: NOX2-dependent H2O2 signal modulators, primary screen, NOX inhibitor project, cell-based, HEK293-NOX2, PMA-stimulated, Amplex Red fluorescence (AID 1159). Further: test concentration not given here. The following applies: 45 min, higher = more signal, called active from +8 up or from −8 down.
NADPH oxidase 2 (Homo sapiens), sequence (P04839 whole entry, looked up): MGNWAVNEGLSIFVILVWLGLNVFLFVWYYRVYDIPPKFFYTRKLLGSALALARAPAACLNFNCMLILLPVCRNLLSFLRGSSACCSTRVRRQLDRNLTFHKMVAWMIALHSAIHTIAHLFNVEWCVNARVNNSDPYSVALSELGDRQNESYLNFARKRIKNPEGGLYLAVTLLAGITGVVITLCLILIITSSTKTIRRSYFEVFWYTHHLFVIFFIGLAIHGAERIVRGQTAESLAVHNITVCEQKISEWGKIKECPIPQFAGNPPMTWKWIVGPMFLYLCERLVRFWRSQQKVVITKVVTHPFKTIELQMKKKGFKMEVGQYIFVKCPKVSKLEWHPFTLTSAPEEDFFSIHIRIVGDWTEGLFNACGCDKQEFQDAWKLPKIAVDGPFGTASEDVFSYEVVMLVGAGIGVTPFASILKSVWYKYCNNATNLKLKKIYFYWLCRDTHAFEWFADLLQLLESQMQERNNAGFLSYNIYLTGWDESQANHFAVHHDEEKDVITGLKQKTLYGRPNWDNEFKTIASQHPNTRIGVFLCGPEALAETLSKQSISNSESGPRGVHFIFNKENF
In assay [9] the target is NADPH oxidase 4 (Homo sapiens) (UniProt Q9NPH5). As to the kind of experiment: NOX4-dependent H2O2 signal modulators, primary screen, NOX inhibitor project, cell-based, HEK293-NOX4, tetracycline-induced, Amplex Red fluorescence (AID 1160). The note with it: 45 min, higher = more signal, called active from +8 up or from −8 down.
NADPH oxidase 4 (Homo sapiens), sequence (Q9NPH5 whole entry, looked up): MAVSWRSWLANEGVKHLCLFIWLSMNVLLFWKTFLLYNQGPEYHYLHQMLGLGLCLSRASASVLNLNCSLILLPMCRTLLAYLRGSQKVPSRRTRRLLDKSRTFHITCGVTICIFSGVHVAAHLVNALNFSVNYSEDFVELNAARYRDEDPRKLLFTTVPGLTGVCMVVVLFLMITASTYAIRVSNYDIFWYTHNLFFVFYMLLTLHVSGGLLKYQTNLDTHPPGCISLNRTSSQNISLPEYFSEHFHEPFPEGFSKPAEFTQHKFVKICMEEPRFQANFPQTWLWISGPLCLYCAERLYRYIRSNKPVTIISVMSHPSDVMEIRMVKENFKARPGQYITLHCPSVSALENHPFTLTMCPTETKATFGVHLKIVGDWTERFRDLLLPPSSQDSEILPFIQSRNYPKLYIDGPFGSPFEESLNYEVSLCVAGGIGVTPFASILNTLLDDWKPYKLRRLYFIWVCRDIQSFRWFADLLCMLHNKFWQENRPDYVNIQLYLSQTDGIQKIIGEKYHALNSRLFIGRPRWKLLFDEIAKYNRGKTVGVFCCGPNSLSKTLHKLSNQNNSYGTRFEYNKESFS
Assay [10] has as its target NADPH oxidase 5 (Homo sapiens) (UniProt Q96PH1). As to the kind of experiment: NOX5-dependent H2O2 signal modulators, primary screen, NOX inhibitor project, cell-based, HEK293-NOX5, Amplex Red fluorescence (AID 1161). The following applies: HEK293-NOX5, ionomycin, 45 min, higher = more signal.
The nature of assay [11]: A549 cell viability effects, profiling panel, calcein-AM fluorescence, 48 h, basal (AID 1162). Further: test concentration not given here. The note with it: higher = more signal.
Assay [12] is described as follows: adipocyte viability effects, profiling panel, cell-based, 3T3-L1 adipocytes, calcein-AM fluorescence, 48 h, basal (AID 1163). Further: test concentration not given here. The note with it: 3T3-L1 adipocytes viability, higher = more signal.
Assay [13] can be described thus: HepG2 cell viability effects, profiling panel, calcein-AM fluorescence, 48 h, basal (AID 1164). Further: test concentration not given here. The following applies: higher = more signal.
Assay [14] in a line: MM1S cell viability effects, profiling panel, calcein-AM fluorescence, 48 h, basal (AID 1165).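 Further: viability of MM1S multiple myeloma cells under basal unstimulated conditions; test concentration not given here.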 The following applies: higher = more signal.
The nature of assay [15]: basal RPMI8226 viability, no added stimulus, profiling panel, cell-based, calcein-AM fluorescence, 48 h, PK04 Diversity Set (AID 1166).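 Further: cells grown under basal conditions without added stimulus; test concentration not given here.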 The note with it: RPMI8226 myeloma viability, higher = more signal.
A short description of assay [16]: basal HepG2 mitochondrial membrane potential changes, profiling panel, cell-based, JC-1 fluorescence, 24 h, 100 nL compound (AID 1167). Further: test concentration not given here. The note with it: higher = more signal.
The nature of assay [17]: basal 3T3-L1 adipocyte mitochondrial potential changes, profiling panel, cell-based, JC-1 fluorescence, 3T3-L1 adipocytes, 24 h, 100 nL compound (AID 1168). Further: test concentration not given here. The following applies: JC-1 mitochondrial fluorescence, higher = more signal, called active from +8 up or from −8 down.
Assay [18] is described as follows: basal RPMI8226 mitochondrial membrane potential changes, profiling panel, cell-based, JC-1 fluorescence, 24 h, 100 nL compound (AID 1169). Further: test concentration not given here. The note with it: RPMI8226 myeloma, JC-1 mitochondrial potential fluorescence, higher = more signal.
Assay [19] in a line: basal MM1S mitochondrial membrane potential changes, profiling panel, cell-based, JC-1 fluorescence, 24 h, 100 nL compound (AID 1170). Further: test concentration not given here. The note with it: higher = more signal.
Assay [20] in a line: A549 lung cancer cell viability effects, profiling panel, resazurin fluorescence, 24 h, PK04 Diversity Set (AID 1171). Further: test concentration not given here. The note with it: higher = more signal, called active from +8 up or from −8 down. (In general: Alamar Blue is a resazurin reagent that responds to reducing activity.)

Active and inactive are the calls of the source.

NADPH oxidase 5 (Homo sapiens), sequence (Q96PH1 whole entry, looked up): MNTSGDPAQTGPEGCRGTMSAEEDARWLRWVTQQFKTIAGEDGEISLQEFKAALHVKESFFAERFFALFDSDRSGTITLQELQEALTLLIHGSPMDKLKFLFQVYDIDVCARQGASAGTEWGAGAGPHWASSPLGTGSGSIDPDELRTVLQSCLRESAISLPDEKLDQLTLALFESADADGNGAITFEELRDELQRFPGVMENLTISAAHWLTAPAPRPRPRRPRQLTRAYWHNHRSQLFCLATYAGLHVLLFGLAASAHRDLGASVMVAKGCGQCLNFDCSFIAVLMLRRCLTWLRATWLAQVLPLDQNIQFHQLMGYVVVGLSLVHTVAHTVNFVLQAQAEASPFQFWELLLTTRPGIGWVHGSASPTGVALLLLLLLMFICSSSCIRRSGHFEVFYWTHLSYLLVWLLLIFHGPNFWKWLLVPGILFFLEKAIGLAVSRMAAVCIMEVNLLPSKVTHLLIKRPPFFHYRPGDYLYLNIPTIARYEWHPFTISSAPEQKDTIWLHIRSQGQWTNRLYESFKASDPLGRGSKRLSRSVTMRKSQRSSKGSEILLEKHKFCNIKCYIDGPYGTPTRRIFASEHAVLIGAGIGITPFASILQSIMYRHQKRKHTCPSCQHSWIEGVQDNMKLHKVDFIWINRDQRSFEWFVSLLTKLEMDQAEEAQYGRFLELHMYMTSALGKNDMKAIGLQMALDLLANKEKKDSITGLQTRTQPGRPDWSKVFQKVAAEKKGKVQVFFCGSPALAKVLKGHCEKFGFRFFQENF

As to `[N-]=[N+]=NCc1ccccc1[C@@H]1OC(c2ccc(OCCCO)cc2)=N[C@]1(Cc1ccccc1)C(=O)N1CCCCC1`, the z-score in assay [1] was 1.22 (inactive); in assay [3], 21.5 (active); in assay [4], 4.66 (inactive); in assay [5], 1.78 (inactive); in [6] it was 1.3 (inactive); in assay [7] it was -0.205. Moreover, the z-score was -0.84 (inactive) in [8]; 0.453 (inactive) in assay [9]; -1.26 in assay [10]; 0.251 in [11]; 0.445 in [12]; 0.525 in [13]. Besides, the z-score in assay [14] is -0.604; in assay [15], -3.3; in assay [16], -0.227; in assay [17], 0.467 (inactive); in assay [18] it was -1.23; in assay [19] it was -0.354. In addition, the z-score in [20] is 0.583 (inactive). In assay [2], this compound returned a composite z-score of 0.33.

With `N#Cc1ccc(NN2C(C(O)c3ccc([N+](=O)[O-])cc3)C=CC3C(=O)N(c4ccccc4)C(=O)C32)cc1` (stereo not given), the z-score was -2.18 (inactive) in assay [1]; 11.9 (active) in assay [3]; 2.06 (inactive) in [4]; 0.362 (inactive) in assay [5]; 1.49 (inactive) in assay [6]; -0.946 in assay [7]. Also, the z-score is -1.45 (inactive) in assay [8]; -4.95 (inactive) in assay [9]; -3.56 in assay [10]; -1.14 in assay [11]; 0.0202 in [12]; -0.335 in [13]. Moreover, the z-score in assay [14] was -0.237; in assay [15], -0.402; in assay [16], -1.91; in [17] it was -0.703 (inactive); in assay [18], -0.993; in assay [19] it was 0.0361. The z-score in assay [20] is 0.172 (inactive). In addition, the composite z-score in assay [2] was found to be 0.0927.

With `COCCOC(=O)N1C(=O)[C@@]2(c3cc(C#CCNC(N)=O)ccc31)[C@H](C(=O)N1CCN(c3ncccn3)CC1)[C@H]1C(=O)O[C@H](c3ccccc3)[C@H](c3ccccc3)N1[C@@H]2c1ccccc1OCCO`, the z-score in [1] was 1.07 (inactive); in assay [3] it was 2.72 (inactive); in assay [4] it was 1.32 (inactive); in assay [5], 0.749 (inactive); in assay [6], 0.883 (inactive); in [7] it was 0.915. The z-score in assay [8] was 1.99 (inactive); in assay [9], 0.756 (inactive); in [10] it was -1.08; in assay [11], -0.246; in assay [12], 1.24; in [13] it was -0.539. The z-score in assay [14] was -0.648; in assay [15], -0.876; in [16], -1.43; in assay [17], 1.29 (inactive); in assay [18] it was -1.09; in assay [19] it was -1.04. In assay [20], the z-score was 1.02 (inactive). In [2], this compound returned a composite z-score of 0.248.

With `COCCOC(=O)N1C(=O)[C@@]2(c3cc(C#CCC(C(=O)OC)C(=O)OC)ccc31)[C@H](C(=O)N1CCN(c3ncccn3)CC1)[C@H]1C(=O)O[C@H](c3ccccc3)[C@H](c3ccccc3)N1[C@@H]2c1ccc(OCCO)cc1`, the z-score in assay [1] was 3.02 (inactive); in assay [3], 17.3 (active); in [4], 3.12 (inactive); in assay [5], -0.153 (inactive); in assay [6] it was 0.857 (inactive); in assay [7] it was 2.2. Moreover, the z-score is 1.41 (inactive) in [8]; 1.43 (inactive) in assay [9]; 0.897 in [10]; 1.68 in assay [11]; 1.02 in assay [12]; 0.674 in assay [13]. The z-score in assay [14] is 0.65; in [15] it was 1.21; in [16], -0.656; in [17] it was 1.86 (inactive); in [18] it was -0.303; in assay [19] it was -1.16. Moreover, the z-score in [20] was 0.665 (inactive). In assay [2], this compound came in with a composite z-score of -0.0511.
